In PubChem BioAssay (NCATS):
Inconclusive results are not listed. Calls of active or inactive are those of the source. Calls come from the whole dose curve; as a rule, active = well fitted cell-killing curve with a large enough effect; inconclusive = small, poorly fitted or top-dose-only effect; inactive = flat fitted curve, though single readings scatter.

experiment: qHTS assay to identify small molecule inhibitors of chordoma cells - UCH-2 (AID 1259356); details: UCH-2 chordoma viability, CellTiter-Glo ATP luminescence, 48 h; series mostly up to 46.1 µM; activity change, negative = inhibition: at the top concentration
Description: NIH Chemical Genomics Center [NCGC]
Chordoma is a rare and slow growing tumor that can occur anywhere along the spine, from the base of the skull to the tailbone. Current treatment options for chordoma is surgery and radiation therapy for those who are not candidates for surgery. But chordomas tend to return in the same location or surrounding areas of the original tumor after surgery and/or radiation. Chemotherapy can slow down the progression of the tumor. As chordoma is slow growing, the general cytotoxic agents that kill fast growing cells are ineffective, and some patients have been reported to respond to molecularly targeted drugs.
NCATS Pharmaceutical Collection (NPC) containing approximately 3000 clinically approved and investigational drugs were used to screen at 15 concentrations in a chordoma cell lines, UCH-2, to identify small molecule compounds that can inhibit chordoma cell growth.
NCGC Assay Protocol Summary:
Human chordoma cell line UCH-2 was dispensed at 800 per well in 4uL of culture medium into white solid bottom 1536-well plates (Corning Life Sciences, Corning, NY) using a Multidrop Combi (Thermo Scientific, Waltham, MA) dispenser. The assay plates were incubated at 37 C and 5% CO2 for an overnight, and then 23nL of compounds dissolved in DMSO and positive control were transferred using a Pintool station (Wako, San Diego, CA). Compound treatment was followed by the addition of 1uL of the combination compounds (1uM Auranofin, 500nM each of Camptothecin, Doxorubicin, Rubitecan, and Topotecan) and assay medium to each well of the assay plates using Flying Reagent Dispenser (FRD, Aurora Discovery, San Diego, CA). The assay plates were incubated at 37 C and 5% CO2 for 48hr. Then 5uL of CellTiter-Glo reagent (Promega Corporation, Madison, WI) was added to each well of the assay plates using FRD. After 30min incubation at room temperature, the luminescence signal was quantified using a ViewLux plate reader (PerkinElmer, Shelton, CT).
% is set by controls: 0 for no effect and ±100 for the full control effect.

Row | Structure (SMILES) | activity change, negative = inhibition
1 | Nc1ccc(/C=C/c2ccc(N)cc2S(=O)(=O)O)c(S(=O)(=O)O)c1 | 2.37% (inactive)
2 | Nc1ccc(C(=O)Nc2ccccc2N)cc1 | 0.449% (inactive)
3 | O=C(COc1ccc(Cl)cc1)N1CCN(Cc2ccc3c(c2)OCO3)CC1 | 7.93% (inactive)
4 | COc1c(C)c2c(c(O)c1C/C=C(\C)CCC(=O)O)C(=O)OC2 | 4.06% [at 20.6 µM] (inactive)
5 | Cc1c(C)n(CCN(C)C)c2ccc(C(=O)OCCN(C)C)cc12 | -23.8% (inactive)
6 | O=S1(=O)c2cccc3cccc(c23)N1CCCN1CCN(c2ccc(F)cc2)CC1 | -5.47% (inactive)
7 | N[C@@H](Cc1cnc[nH]1)C(=O)O | 5.22% (inactive)
8 | CNCCC=C1c2ccccc2CCc2ccccc21 | -22.3% (inactive)
9 | CN1CCN(CCCN2c3ccccc3Sc3ccc(S(=O)(=O)N(C)C)cc32)CC1 | -10.1% [at 20.6 µM] (inactive)
10 | Cc1cc(N)c2cc(NC(=O)Nc3ccc4nc(C)cc(N)c4c3)ccc2n1 | -0.375% (inactive)
11 | O=c1c(-c2ccccc2)c1-c1ccccc1 | 2.15% (inactive)
12 | C=C(CC)C(=O)c1ccc(OCC(=O)O)c(Cl)c1Cl | 0.481% (inactive)
13 | OC[C@H]1O[C@@H](n2cnc3c(=S)nc[nH]c32)[C@H](O)[C@@H]1O | -19% (inactive)
14 | CCn1cc(C(=O)O)c(=O)c2cnc(N3CCCC3)nc21 | 8.05% [at 20.6 µM] (inactive)
15 | CC(Cc1ccccc1)(NC(=O)CN)c1ccccc1 (stereo not given) | 4.53% (inactive)
16 | O=C1OC2(c3ccc(O)cc3Oc3cc(O)ccc32)c2ccccc21 | 11.6% (inactive)
17 | O=C(OCCOCCO)c1ccccc1Nc1cccc(C(F)(F)F)c1 | 0.463% [at 20.6 µM] (inactive)
18 | C#C[C@]1(O)CC[C@H]2[C@@H]3CCC4=CC(=O)CC[C@@H]4[C@H]3CC[C@@]21C | 4.1% (inactive)
19 | CCC(NC(C)C)C(O)c1ccc(O)c(O)c1 (stereo not given) | -4.84% (inactive)
20 | CC1(C)O[C@@H]2C[C@H]3[C@@H]4C[C@H](F)C5=CC(=O)C=C[C@]5(C)[C@H]4[C@@H](O)C[C@]3(C)[C@]2(C(=O)CO)O1 | 1.55% [at 20.6 µM] (inactive)

Row | Structure (SMILES) | activity change, negative = inhibition
21 | CC(=O)Oc1ccc2c(c1)CC[C@@H]1[C@@H]2CC[C@]2(C)[C@@H](O)CC[C@@H]12 | -1.55% (inactive)
22 | CC(C)(C)CC(C)(C)c1ccc(OCCOCC[N+](C)(C)Cc2ccccc2)cc1 | 0% (inactive)
23 | COc1cc(C(=S)N2CCOCC2)cc(OC)c1OC | -0.752% (inactive)
24 | CN1CCC[C@@H]1c1cccnc1 | -1.07% (inactive)
25 | CC(=O)O[C@H]1C[C@@H]2CC[C@@H]3[C@H](CC[C@@]4(C)[C@H]3C[C@H]([N+]3(C)CCCCC3)[C@@H]4OC(C)=O)[C@@]2(C)C[C@@H]1[N+]1(C)CCCCC1 | 0% (inactive)
26 | CC(=O)OCC(=O)[C@@]12OC(C)(C)O[C@@H]1C[C@H]1[C@@H]3C[C@H](F)C4=CC(=O)C=C[C@]4(C)[C@@]3(F)[C@@H](O)C[C@@]12C | 8.7% [at 20.6 µM] (inactive)
27 | CCCCCCCCCCCCCCNCCO | 19.8% (inactive)
28 | CC(=O)N(O)CCCCCNC(=O)CCC(=O)N(O)CCCCCNC(=O)CCC(=O)N(O)CCCCCN | 6.17% [at 20.6 µM] (inactive)
29 | c1ccc(-c2ccc(C(c3ccccc3)n3ccnc3)cc2)cc1 (stereo not given) | -1.66% (inactive)
30 | CCN1CCC[C@H]1CNC(=O)c1c(OC)ccc(Br)c1OC | -6.24% (inactive)
31 | C[C@]12C=CC(=O)C=C1[C@@H](F)C[C@@H]1[C@@H]2[C@@H](O)C[C@@]2(C)[C@H]1CC[C@]2(O)C(=O)CO | -1.64% (inactive)
32 | COCc1c(C(C)C)nc(C(C)C)c(/C=C/[C@@H](O)C[C@@H](O)CC(=O)O)c1-c1ccc(F)cc1 | -16.4% (inactive)
33 | CCOc1ccc2nc3cc(N)ccc3c(N)c2c1 | 7.62% (inactive)
34 | CC(=O)[C@H]1CC[C@H]2[C@@H]3C[C@H](C)C4=CC(=O)CC[C@]4(C)[C@H]3[C@@H](O)C[C@]12C | 7.69% [at 20.6 µM] (inactive)
35 | CC(C)(Oc1ccc(Cl)cc1)C(=O)O | 0.684% (inactive)
36 | CC1=C(C(=O)O)N2C(=O)[C@@H](NC(=O)[C@H](N)c3ccc(O)cc3)[C@H]2SC1 | 16.1% [at 20.6 µM] (inactive)
37 | CNCC[C@@H](Oc1ccccc1C)c1ccccc1 | -25.8% (inactive)
38 | CN1CCN(C(c2ccccc2)c2ccccc2)CC1 | 15.2% [at 20.6 µM] (inactive)
39 | COc1ccc(OC)c(C(O)CNC(=O)CN)c1 (stereo not given) | 8.63% [at 20.6 µM] (inactive)
40 | COc1ccc(C2C(=O)c3ccccc3C2=O)cc1 | 6.58% (inactive)
